According to the supplement of paper PMC11732987, “Enantioselective OTUD7B fragment discovery through chemoproteomics screening and high-throughput optimisation” (Communications Chemistry, 2025):

How the values were obtained:
Experiment in all cases: log2 ratio of Biotin-Ahx-Ub-VS probe labelling (fragment/DMSO); higher = less target engagement (more negative = stronger competition), active = hit call of the paper (q ≤ 0.05, log2 ratio ≤ -1)
Details in all cases: compound concentration: 200 uM; treatment time: 3 h
[1] = molecular target: T1, USP19 (UniProt O94966)
T1 sequence (whole entry): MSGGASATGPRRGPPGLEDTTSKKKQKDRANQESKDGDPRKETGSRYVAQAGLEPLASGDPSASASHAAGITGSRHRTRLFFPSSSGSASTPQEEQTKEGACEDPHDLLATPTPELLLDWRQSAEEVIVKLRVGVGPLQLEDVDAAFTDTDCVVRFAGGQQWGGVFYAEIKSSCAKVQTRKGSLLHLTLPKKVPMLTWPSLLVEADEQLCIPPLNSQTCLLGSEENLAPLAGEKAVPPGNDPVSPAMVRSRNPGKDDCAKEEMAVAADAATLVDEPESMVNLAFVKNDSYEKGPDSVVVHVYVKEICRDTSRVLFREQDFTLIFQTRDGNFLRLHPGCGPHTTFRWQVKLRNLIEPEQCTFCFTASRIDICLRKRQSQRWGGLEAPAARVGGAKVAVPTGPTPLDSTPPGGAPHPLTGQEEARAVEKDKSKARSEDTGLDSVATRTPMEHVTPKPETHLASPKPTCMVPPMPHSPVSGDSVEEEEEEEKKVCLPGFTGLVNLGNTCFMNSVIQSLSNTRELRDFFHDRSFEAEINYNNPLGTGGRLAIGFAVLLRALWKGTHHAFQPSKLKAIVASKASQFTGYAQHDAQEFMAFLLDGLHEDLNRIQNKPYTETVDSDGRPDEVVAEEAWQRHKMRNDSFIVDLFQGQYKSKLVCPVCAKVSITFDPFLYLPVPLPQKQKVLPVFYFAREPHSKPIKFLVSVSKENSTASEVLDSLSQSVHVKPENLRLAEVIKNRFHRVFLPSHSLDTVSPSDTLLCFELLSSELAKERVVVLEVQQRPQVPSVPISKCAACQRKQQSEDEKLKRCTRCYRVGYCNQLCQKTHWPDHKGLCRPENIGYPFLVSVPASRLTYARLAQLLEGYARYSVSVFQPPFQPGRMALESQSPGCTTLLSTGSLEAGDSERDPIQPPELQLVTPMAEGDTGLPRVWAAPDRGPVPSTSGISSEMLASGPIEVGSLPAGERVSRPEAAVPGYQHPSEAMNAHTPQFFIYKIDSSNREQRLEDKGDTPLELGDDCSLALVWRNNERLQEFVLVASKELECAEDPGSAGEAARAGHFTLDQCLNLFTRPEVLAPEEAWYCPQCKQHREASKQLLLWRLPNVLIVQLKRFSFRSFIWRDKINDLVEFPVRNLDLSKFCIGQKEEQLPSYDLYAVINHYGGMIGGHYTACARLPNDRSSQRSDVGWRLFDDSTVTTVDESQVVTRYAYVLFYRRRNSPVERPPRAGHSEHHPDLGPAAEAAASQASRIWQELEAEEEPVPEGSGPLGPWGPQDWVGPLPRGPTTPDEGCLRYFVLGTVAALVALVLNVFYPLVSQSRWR
Summary of the method: (§1)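 Labelled DUBs from HEK293T lysate were NeutrAvidin-enriched, digested with LysC and trypsin, and run by diaPASEF LC-MS/MS. Before that, each 495 µg sample in Tris/CHAPS/IGEPAL buffer with protease inhibitors was treated in triplicate with fragment at 200 µM or vehicle for 3 h, then with Biotin-Ahx-Ub-VS at 0.5 µM final for 1 h. Values are average log2 ratios of fragment over vehicle by unpaired t-test, based on global-median-normalised Spectronaut label-free quantities from proteins with ≥2 unique peptides.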

[2] = molecular target: T2, USP22 (UniProt Q9UPT9)
T2 sequence (whole entry): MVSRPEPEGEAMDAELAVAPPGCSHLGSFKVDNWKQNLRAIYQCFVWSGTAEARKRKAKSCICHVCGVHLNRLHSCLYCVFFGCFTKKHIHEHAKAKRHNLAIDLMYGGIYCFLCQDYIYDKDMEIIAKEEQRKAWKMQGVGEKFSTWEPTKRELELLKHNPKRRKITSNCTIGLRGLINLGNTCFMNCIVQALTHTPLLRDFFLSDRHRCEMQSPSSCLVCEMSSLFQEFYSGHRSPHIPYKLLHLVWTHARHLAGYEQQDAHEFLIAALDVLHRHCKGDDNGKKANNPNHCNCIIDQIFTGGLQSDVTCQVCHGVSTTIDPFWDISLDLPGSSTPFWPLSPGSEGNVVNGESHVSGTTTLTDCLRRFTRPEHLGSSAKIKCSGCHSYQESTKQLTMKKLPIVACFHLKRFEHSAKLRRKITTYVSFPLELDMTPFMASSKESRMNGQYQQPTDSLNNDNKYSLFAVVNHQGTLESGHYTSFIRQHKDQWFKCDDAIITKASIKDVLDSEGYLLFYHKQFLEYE
Summary of the method: as §1

[3] = molecular target: USP24 (UniProt Q9UPU5)
Chain of USP24 (Q9UPU5 whole entry): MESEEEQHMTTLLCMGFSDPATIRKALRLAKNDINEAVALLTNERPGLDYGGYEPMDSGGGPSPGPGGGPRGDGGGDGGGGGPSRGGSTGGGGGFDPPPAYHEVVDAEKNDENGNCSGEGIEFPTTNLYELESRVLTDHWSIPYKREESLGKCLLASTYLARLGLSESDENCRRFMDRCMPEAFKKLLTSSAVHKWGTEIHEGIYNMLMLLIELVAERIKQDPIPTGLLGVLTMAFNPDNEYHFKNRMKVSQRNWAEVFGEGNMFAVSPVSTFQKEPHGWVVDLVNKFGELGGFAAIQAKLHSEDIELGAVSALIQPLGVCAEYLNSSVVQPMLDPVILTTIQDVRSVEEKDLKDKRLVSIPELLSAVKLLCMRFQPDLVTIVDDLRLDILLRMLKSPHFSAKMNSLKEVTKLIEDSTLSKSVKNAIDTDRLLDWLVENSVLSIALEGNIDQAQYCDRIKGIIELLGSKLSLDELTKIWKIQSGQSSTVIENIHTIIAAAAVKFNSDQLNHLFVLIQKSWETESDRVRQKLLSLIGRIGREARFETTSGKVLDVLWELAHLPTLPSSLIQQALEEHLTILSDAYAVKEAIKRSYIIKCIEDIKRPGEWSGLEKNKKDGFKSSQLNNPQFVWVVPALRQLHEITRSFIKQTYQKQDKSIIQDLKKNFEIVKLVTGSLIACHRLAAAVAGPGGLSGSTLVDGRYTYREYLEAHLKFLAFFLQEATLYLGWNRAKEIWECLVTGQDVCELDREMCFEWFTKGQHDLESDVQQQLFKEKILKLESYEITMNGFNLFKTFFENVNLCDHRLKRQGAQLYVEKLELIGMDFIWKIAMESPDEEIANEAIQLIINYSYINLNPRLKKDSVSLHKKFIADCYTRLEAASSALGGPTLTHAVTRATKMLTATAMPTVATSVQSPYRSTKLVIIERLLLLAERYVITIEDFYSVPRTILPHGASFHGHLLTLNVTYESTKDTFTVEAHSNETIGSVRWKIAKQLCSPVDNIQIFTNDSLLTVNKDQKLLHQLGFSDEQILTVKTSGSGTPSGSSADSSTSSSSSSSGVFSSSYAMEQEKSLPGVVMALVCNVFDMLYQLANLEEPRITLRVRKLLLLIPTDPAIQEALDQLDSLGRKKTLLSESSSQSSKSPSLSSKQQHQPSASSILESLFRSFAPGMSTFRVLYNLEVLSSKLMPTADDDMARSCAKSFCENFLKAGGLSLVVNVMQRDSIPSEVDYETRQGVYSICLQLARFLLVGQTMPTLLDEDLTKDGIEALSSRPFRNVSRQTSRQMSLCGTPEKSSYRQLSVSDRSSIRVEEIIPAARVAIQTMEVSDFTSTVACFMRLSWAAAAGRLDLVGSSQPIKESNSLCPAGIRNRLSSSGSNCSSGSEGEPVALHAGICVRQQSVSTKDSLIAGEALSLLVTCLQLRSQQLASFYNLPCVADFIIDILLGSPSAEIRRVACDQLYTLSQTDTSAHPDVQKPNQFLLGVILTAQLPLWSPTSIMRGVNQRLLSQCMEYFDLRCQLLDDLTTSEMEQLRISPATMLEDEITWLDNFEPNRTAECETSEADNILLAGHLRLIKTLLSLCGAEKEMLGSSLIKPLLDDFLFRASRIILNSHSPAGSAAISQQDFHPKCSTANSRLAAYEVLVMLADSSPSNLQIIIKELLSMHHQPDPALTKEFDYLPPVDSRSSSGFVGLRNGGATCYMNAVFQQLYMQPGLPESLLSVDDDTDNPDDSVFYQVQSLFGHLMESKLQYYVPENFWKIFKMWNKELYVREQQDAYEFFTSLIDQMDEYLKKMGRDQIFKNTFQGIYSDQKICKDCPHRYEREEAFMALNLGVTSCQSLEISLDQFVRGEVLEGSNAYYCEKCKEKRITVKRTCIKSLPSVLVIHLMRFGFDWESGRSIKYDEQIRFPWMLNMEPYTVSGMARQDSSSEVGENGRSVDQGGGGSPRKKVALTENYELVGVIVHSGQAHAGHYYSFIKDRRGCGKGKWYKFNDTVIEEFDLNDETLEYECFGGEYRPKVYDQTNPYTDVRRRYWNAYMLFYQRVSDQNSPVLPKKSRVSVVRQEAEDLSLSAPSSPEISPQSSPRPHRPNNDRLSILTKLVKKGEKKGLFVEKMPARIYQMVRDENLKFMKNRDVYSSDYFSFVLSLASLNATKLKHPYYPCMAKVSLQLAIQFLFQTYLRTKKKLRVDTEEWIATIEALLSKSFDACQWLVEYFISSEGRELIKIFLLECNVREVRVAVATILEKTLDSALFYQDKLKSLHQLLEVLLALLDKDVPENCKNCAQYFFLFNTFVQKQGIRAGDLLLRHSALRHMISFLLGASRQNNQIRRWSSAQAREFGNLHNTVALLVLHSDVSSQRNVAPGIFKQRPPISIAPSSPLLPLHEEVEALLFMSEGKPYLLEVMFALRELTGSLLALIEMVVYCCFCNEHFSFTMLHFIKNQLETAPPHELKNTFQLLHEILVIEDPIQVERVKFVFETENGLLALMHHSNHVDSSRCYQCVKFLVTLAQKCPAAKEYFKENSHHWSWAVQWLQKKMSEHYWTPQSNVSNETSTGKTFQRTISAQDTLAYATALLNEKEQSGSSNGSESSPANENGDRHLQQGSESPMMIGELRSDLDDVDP
Summary of the method: as §1

[4] = molecular target: T3, USP25 (UniProt Q9UHP3)
T3 sequence (whole entry): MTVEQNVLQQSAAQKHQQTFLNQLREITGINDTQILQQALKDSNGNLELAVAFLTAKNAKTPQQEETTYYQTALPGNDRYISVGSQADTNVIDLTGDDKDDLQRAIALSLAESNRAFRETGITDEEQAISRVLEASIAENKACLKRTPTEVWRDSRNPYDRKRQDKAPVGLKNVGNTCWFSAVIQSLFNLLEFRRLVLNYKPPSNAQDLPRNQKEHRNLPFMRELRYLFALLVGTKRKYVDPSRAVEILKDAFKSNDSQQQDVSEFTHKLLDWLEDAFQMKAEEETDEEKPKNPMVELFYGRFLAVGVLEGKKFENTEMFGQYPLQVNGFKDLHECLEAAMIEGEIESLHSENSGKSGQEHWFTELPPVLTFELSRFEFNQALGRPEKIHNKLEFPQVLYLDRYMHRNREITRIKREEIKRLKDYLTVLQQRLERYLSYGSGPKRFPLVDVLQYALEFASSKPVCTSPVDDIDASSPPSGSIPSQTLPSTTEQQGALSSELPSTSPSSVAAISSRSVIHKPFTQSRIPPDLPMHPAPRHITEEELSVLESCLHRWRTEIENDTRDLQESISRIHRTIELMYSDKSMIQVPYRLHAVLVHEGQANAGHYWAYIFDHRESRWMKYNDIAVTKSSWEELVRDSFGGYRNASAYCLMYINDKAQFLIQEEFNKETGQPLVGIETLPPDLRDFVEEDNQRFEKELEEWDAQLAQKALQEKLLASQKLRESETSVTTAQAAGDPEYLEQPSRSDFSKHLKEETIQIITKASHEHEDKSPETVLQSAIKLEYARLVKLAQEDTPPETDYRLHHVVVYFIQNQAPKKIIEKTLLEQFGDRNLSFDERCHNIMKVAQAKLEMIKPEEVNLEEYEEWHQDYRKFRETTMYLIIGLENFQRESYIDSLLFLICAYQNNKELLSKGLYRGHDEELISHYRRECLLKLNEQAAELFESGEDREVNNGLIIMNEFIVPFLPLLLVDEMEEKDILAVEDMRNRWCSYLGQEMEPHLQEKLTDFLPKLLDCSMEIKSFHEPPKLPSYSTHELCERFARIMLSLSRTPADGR
Summary of the method: as §1

[5] = molecular target: T4, USP28 (UniProt Q96RU2)
T4 sequence (whole entry): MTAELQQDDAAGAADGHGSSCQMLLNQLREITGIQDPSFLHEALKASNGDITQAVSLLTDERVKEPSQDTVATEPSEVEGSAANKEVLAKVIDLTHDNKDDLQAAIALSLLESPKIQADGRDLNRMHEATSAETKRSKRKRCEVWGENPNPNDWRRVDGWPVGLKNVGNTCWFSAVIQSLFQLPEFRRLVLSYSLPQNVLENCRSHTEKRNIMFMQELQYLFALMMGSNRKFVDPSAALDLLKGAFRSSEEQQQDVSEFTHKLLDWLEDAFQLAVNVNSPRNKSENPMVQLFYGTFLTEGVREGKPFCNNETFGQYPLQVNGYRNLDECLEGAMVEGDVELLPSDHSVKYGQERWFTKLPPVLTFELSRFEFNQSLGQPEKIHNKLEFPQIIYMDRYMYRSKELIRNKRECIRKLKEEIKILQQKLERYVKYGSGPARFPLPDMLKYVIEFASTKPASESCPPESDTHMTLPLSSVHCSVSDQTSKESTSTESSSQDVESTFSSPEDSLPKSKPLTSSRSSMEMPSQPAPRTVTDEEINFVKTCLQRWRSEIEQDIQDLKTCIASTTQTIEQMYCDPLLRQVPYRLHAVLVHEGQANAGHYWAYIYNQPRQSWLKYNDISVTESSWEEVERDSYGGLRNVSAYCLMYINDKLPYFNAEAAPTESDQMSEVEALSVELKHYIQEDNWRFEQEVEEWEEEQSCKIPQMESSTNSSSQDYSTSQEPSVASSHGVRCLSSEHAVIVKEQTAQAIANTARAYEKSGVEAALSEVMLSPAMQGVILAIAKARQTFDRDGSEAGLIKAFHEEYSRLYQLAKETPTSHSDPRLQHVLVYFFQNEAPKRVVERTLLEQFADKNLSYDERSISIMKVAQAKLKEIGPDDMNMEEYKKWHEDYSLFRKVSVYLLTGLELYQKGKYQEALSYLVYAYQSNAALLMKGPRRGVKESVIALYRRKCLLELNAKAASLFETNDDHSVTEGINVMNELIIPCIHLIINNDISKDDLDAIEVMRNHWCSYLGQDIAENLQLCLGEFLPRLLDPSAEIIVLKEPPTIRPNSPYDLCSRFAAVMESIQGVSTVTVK
Summary of the method: as §1

Measured: log2 ratio of Biotin-Ahx-Ub-VS probe labelling

NC(=O)C(Cc1ccccc1)NC(=O)CCl (stereo not given)
inactive: [1] -0.0793 | [2] -0.0897 | [3] -0.0605 | [4] -0.291 | [5] -0.39
